Nrf2 block: inhibitors of Nrf2 signaling | actives 2.1% (n = 360,000) | AID 504444 | A549 ARE-Fluc reporter, luciferase luminescence, 18-24 h | Potency, µM (highest dose often 46 µM), inactives show at the top dose activity change, negative = inhibition, hits mostly inhibitors; further: on the % scale 0 is the no-effect control and ±100 the full control effect; nearly all actives have a fitted effect of over 60% in size
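Quantitative HTS in A549 cells stably bearing an antioxidant response element-firefly luciferase construct. Inhibition of Nrf2-driven transcription was scored by luminescence after 18-24 h of compound exposure at 37 °C.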
Mito fusion yeast: mitochondrial division inhibition or fusion activation. S. cerevisiae fusion-defective mutant growth rescue, CellTiterGlo 48 h. Potency, µM (top dose mostly 46.1 µM), inactives show at the highest dose growth rescue (activation), hits mostly activators. AID 485298. actives 0.23% (n = 320,000); further: % of control where 0% means no effect; nearly all actives have a fitted effect of over 45% in size
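Compounds are tested for their ability to restore growth of mitochondrial fusion-defective yeast strains at non-permissive 37C in YPEG medium over 48 hours. Viability is quantified by luciferase luminescence.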
A549 tox: kills or reduces viability of A549 cells in Nrf2 counter-screen. actives 0.16% (n = 390,000). A549 ARE-Fluc cells, CellTiter-Fluor viability, 18-24 h. Potency, µM (highest dose often 46 µM), without a hit: at the top dose activity change, negative = cytotoxicity, actives largely listed as inhibitors. AID 504648; further: on the % scale 0 is the no-effect control and ±100 the full control effect
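A549 ARE_Fluc cells in 5% FBS OPTI-MEM were exposed to compounds in concentration-response for 18-24 h at 37 deg C. Viability was read by CellTiter-Fluor fluorescence (Ex 405/Em 525) after 30 min, before the luciferase read.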
rTrxR1 inhibitor: blocks rat thioredoxin reductase 1 | O89049 | recombinant rTrxR1, NADPH fluorescence consumption, selenite substrate | Potency, µM (titrated, usually from 114 µM), without a hit: at the top dose activity change, negative = inhibition, actives largely listed as inhibitors | actives 1% (n = 390,000) | AID 588453; further: on the % scale 0 is the no-effect control and ±100 the full control effect; nearly all actives have a fitted effect of over 65% in size
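Rat TrxR1 (90 nM in the dispensed reagent) was pre-reduced with 400 uM NADPH for 5 min at room temperature, then incubated with compound for 15 min. After 400 uM selenite was added, NADPH fluorescence (Ex 340/Em 450 nm) was followed for 8 min.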
TrxR1 substrate: substrates of rat thioredoxin reductase 1 | actives 0.01% (n = 390,000) | purified TrxR1 substrate turnover, NADPH consumption readout | O89049 | Potency, µM (doses to about 114 µM), inactives show top-dose activity change, negative = substrate turnover; further: on the % scale 0 is the no-effect control and ±100 the full control effect; nearly all actives have a fitted effect of over 50% in size
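Rat TrxR1, dispensed at 90 nM, was prereduced with 400 uM NADPH (final) for 5 min at ~22 deg C, then incubated with compound 15 min before 400 uM selenite. A first-read NADPH fluorescence drop versus no-compound background flagged substrates.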
mIDH1 inhibitor: human IDH1 R132H inhibition; O75874; IDH1-R132H enzyme, NADPH consumption, diaphorase/resazurin fluorescence; Potency, µM (series often up to 76.6 µM), inactives show top-dose activity change, negative = inhibition, most hits filed as inhibitors; actives 0.093% (n = 390,000); further: on the % scale 0 is the no-effect control and ±100 the full control effect; nearly all actives have a fitted effect of over 65% in size
Target sequence (O75874 whole entry R132H, stated change not applied): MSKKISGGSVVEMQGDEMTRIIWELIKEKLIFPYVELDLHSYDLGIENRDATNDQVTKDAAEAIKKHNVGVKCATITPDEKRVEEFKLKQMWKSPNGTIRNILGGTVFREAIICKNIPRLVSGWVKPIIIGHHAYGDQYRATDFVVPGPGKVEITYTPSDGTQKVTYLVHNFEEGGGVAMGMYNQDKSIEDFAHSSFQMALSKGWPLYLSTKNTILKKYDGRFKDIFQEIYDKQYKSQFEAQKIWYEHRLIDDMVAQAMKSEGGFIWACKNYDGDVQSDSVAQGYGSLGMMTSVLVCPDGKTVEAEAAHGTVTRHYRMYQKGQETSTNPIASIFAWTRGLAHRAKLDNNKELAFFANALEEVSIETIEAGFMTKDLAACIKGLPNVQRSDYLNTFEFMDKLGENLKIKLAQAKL
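IDH1-R132H (0.5 ug/mL) preincubated 30 min with compound, then NADPH (0.016 mM) and alpha-KG (2 mM) added; 80 min at RT, pH 7.5. Remaining NADPH coupled via diaphorase/resazurin to fluorescence (540/590 nm); concentration-response curves normalized to no-enzyme control.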
Starred values were filed as active, the others as inactive; ? = inconclusive; nt = not tested or not shown; [ ] = remark or other dose. Rows were chosen to be rich in hits. Some 3.1% of all compounds tested hit in one or more screens of this group. The call rests on the fitted dose curve; in most records, active means well fitted curve in the direction sought with a large enough effect; inconclusive means small, poorly fitted or top-dose-only effect, or another doubt; inactive means no such curve, though single readings can be large; an effect the other way counts as inactive or inconclusive. Potency means the concentration at half of the fitted maximal effect.

SMILES	Nrf2 block	Mito fusion yeast	A549 tox	rTrxR1 inhibitor	TrxR1 substrate	mIDH1 inhibitor
Cn1c(=O)c2c(ncn2CC(=O)Nc2ccccc2)n(C)c1=O	-5%	-2%	-9%	7%	0%	0%
CCCNc1nc2c(c(=O)n(C)c(=O)n2C)n1CC(O)COc1ccccc1 (centres undefined)	8%	nt	2%	18%	2%	23%
Cc1ccc(NC(=O)N2CCC(CN3CCCC3)CC2)c(C)c1	5%	nt	6%	-15%	-4%	-12%
CC(C)c1ccc(NC(=O)c2cnc3sc(N4CCCC4)nn3c2=O)cc1	2.3µM*	nt	-8%	4%[57.1 µM]	-2%[57.1 µM]	22%
O=S(=O)(CCN1CCCCC1)Oc1ccc(Cl)cc1Cl	7%	1%	0%	0.89µM*	3%	0%
COc1cccc(CNC(=O)Cn2cc3c(n2)-c2c(oc(C(=O)N4CCOCC4)c2C)CC3)c1	?	nt	2%	-4%	5%	8%
Cc1c(C)c(C)c(/C=C/c2ccnc3ccccc23)c(C)c1C	nt	nt	nt	11%	1%	nt
O=C(CSc1nc2c([nH]c3ccccc32)c(=O)n1-c1cccc(C(F)(F)F)c1)N1CCCC1	nt	nt	10%	37%[57.1 µM]	5%[57.1 µM]	-5%
CCC(=O)N1CCc2cc(S(=O)(=O)NCCC(=O)Nc3ccc(C)cc3C)ccc21	3%	nt	1%	10%	1%	0%
CCOCCCNC(=O)c1ccc(-n2c(-c3ccccc3)cc3c2CCCCC3)cc1	18µM*	nt	-2%	0%	-5%	7%
O=C(CNc1cccc(S(=O)(=O)N2CCCC2)c1)Nc1ccc(F)c(F)c1	26µM*	-9%	-28%	11%	-12%	0%
Cc1ccc(OCCC(=O)OCC(=O)Nc2ccc(C)c(S(=O)(=O)N3CCOCC3)c2)cc1	-28%	nt	-4%	-6%	-10%	4%
O=C(Oc1ccc(N2C(=O)CCC2=O)cc1)c1ccccc1Cl	?	-2%	-5%	5%	-1%	1%
CCC(C(=O)NCc1ccc(OC)c(OC)c1)n1nc(C)c2c(C)n(-c3ccc(C)cc3)nc2c1=O (centres undefined)	26µM*	nt	-19%	16%	7%	8%
CCCCNC(=O)Cn1c(=O)cc(C)c2c(C)nn(-c3ccc(CC)cc3)c21	27%	nt	-3%	18%[57.1 µM]	2%[57.1 µM]	-8%
COc1ccc(-c2cc(C(F)(F)F)nc(SCCC(=O)Nc3ccc(F)cc3F)n2)cc1	11%	nt	0%	11%	-3%	-8%
Cc1ccc(Oc2coc3cc(O)ccc3c2=O)cc1	9.2µM*	32%	1%	28%	24%	0%
Cc1oc(=O)c(NC(=O)c2ccccc2)cc1C(=O)c1ccccc1	19%	-4%	nt	40µM*	-8%	1%
C=CCn1c(SCc2nc3sc(C(=O)O)c(C)c3c(=O)[nH]2)nnc1-c1ccccc1	7%	3%	1%	6%[57.1 µM]	-7%	-2%
COCCN(C(=O)CCC(=O)Nc1cc(C)on1)C(C(=O)NC1CCCC1)c1ccccc1C (centres undefined)	7%	-3%	0%	6%	7%	3%
NC(=O)C1(N2CCCCC2)CCN(S(=O)(=O)c2cc(Cl)sc2Cl)CC1	16%	28µM*	1%	20%	0%	1%
COc1cccc(NC(=O)COC(=O)c2c3c(nc4ccccc24)CCC(C)C3)c1 (centres undefined)	16µM*	-4%	?	5%	-3%	6%
Fc1ccc2[nH]c3c(N4CCN(c5ccccc5)CC4)ncnc3c2c1	13µM*	?	?	6%[57.1 µM]	-25%[57.1 µM]	9%

High-throughput results (PubChem)
